Pf growth 48h: inhibits P. falciparum growth in the first generation, 48 h; P. falciparum luciferase growth in erythrocytes, 48 h; Potency, µM (highest dose often 28.7 µM), for inactives: at the top dose activity change, negative = inhibition, hits mostly inhibitors; 310,000 tested, 5.9% active; note: potency is the fitted concentration of half-maximal effect
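A one-generation exposure of luciferase-tagged malaria parasites in RPMI 1640/Albumax erythrocyte culture, 37 C and 5% CO2. Inhibition is inferred from decreased luminescence after adding detection reagent.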
HCMV inh: inhibitors of human cytomegalovirus | HFF cells, HCMV-luciferase reporter, 72 h; hits give low values | activity change, negative = inhibition, % at 57.5 µM | 410,000 tested, 4.5% active | AID 1259415; in the data active = activity change below about -60%; inconclusive = no clear call, values can overlap the other calls; inactive = above about -39%
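Human foreskin fibroblasts infected with luciferase-reporter HCMV at MOI 1 PFU/cell, compounds at two doses. Luciferase measured 72 h post infection; normalized to buffer-only basal and Salinomycin (10uM) controls.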
Marburg entry inh: inhibitors of Marburg virus binding or cell entry | AID 540276 | 300,000 tested, 1.8% active | Marburg virus pseudotyped entry inhibition, cell reporter | Potency, µM (series often up to 37.8 µM), inactives show at the highest dose activity change, negative = inhibition, actives largely listed as inhibitors; calls by dose curve; tested in HEK293 cells; note: potency is the fitted concentration of half-maximal effect
HCV inh: inhibitors of hepatitis C virus infection; Potency, µM (titrated, usually from 41.8 µM), for inactives: top-dose activity change, negative = inhibition, actives largely listed as inhibitors; Huh7.5.1 HCVcc-Cre infection, luciferase reporter, 44 h; AID 651820; 340,000 tested, 3.4% active; note: potency is the fitted concentration of half-maximal effect
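Compounds are dispensed onto cells plated 4 h earlier at 1,000 per well, with HCVcc-Cre virus (about 0.5 moi) added next. Following 44 h of culture, luminescent signal is measured for 15 sec after 15 min with substrate at room temperature.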
LASV entry inh: inhibitors of Lassa virus binding or cell entry | Lassa virus pseudotype entry inhibition, cell reporter | 300,000 tested, 1.2% active | Potency, µM (doses to about 37.9 µM), for inactives: at the top dose activity change, negative = inhibition, hits mostly inhibitors; calls by dose curve; tested in HEK293 cells; note: potency is the fitted concentration of half-maximal effect; nearly all actives have a fitted effect of over 50% in size
Pf growth 96h: P. falciparum growth inhibition at 96 hour, primary screen for plastid delayed-death inhibitors | P. falciparum luciferase reporter growth, 96 h | Potency, µM (doses to about 28.7 µM), without a hit: at the top dose activity change, negative = inhibition, actives largely listed as inhibitors | 320,000 tested, 6.9% active | AID 504834; note: potency is the fitted concentration of half-maximal effect
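Two parasite generations (96 h, 37 C, 5% CO2) of compound exposure in infected erythrocytes (0.05% parasitemia, 2% hematocrit). Luciferase-reporter P. falciparum; decreased luminescence indicates inhibited growth, aimed at apicoplast-acting delayed death.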
* hit, by the source's call; ? = inconclusive; . = no result given; [ ] = another dose, or the depositor's remark. Shown are actives, neighbours in structure and some others; about 14% of the full set was active somewhere. Unless noted, calls come from the whole dose curve; as a rule, active = well fitted inhibition curve with a large enough effect; inconclusive = small, poorly fitted or top-dose-only effect, or another doubt; inactive = no such curve, though single readings can be large or run the other way. % is set by controls: 0 for no effect and ±100 for the full control effect.

SMILES | Pf growth 48h | HCMV inh | Marburg entry inh | HCV inh | LASV entry inh | Pf growth 96h
CCCCOc1cccc(C(=O)NC(=S)Nc2cccc(NC(=O)c3ccccc3Cl)c2)c1 | -11% | ? | ? | 3% | 6% | 16%
Cc1cccc(NC(=O)c2cc3c(=O)n4ccccc4nc3n2C)c1C | . | -25 | . | . | -12%[46.1 µM] | .
CCN1C(=O)[C@H]2[C@@H](c3ccc(-c4ccc5c(c4)OCO5)c(OC)c3)N[C@@](Cc3ccccc3)(C(=O)OC)[C@H]2C1=O | 1.2µM* | 34 | . | ? | . | ?
CCOC(=O)CN(C(=O)CSc1nnc(CNc2ccc(C)cc2C)n1CC)c1ccccc1 | ? | 37 | -17% | -15% | 16% | 9.3µM*
CC1CCCN(S(=O)(=O)c2ccc(C(=O)Nc3nnc(-c4ccco4)o3)cc2)C1 (stereo not drawn) | 12µM* | -18 | ? | ? | ? | ?
Cc1ccc(N(Cc2cc3ccccc3[nH]c2=O)C(=O)c2cccs2)cc1C | 12µM* | -13 | -16%[46.1 µM] | ? | -8% | ?
Cc1ccc2nc(-c3ccc(NC(=S)NCC(C)(C)CN(C)C)cc3)sc2c1 | . | 10 | . | 2.2µM* | . | .
CCn1c(C)c(C(C)=O)c(N2CCN(C(c3ccccc3)c3ccccc3)CC2)nc1=S | ? | -18 | ? | 6.3µM* | ? | 0%
Cc1cccc(C)c1NC(=O)COC(=O)c1ccc2c(c1)OCO2 | 2% | -35 | . | 13% | . | 16%
CC(O)(c1ccncc1)c1nc(-c2cccc(C(F)(F)F)c2)cs1 (stereo not drawn) | . | -69* | . | . | . | .
CCOC(=O)C1=C(c2ccccc2)NC(SC)=C(C#N)C1c1cccnc1 (stereo not drawn) | ? | -33 | 22% | 18% | -4% | 12µM*
Cc1nnc2n(c1=O)C(CS(=O)(=O)c1ccccc1)CS2 (stereo not drawn) | . | 49 | -16% | -17% | 8% | ?
C#CCOCCOCCOCCNc1nc(N2CCN(C(=O)CCCCCCCCCCNC(=O)[C@H]([C@@H](C)CC)n3cc(CCCCN=C(N)N)nn3)CC2)nc(N2CCN(C(=O)CCCCCCCCCCNC(=O)[C@H](CO)n3cc(CCCCCN)nn3)CC2)n1 | 5.2µM* | . | . | ? | . | 5.2µM*
C=C(CC)C(=O)c1ccc(OCC(=O)O)c(Cl)c1Cl | ? | ? | ? | 26% | -13% | 15µM*
CC(C)(C)c1ccc(OCCCC(=O)Nc2cccc(S(=O)(=O)N3CCOCC3)c2)cc1 | ? | -26 | ? | ? | ? | ?
Cc1cccc(NC(=O)CN2C(=O)CCn3nc(-c4cccn4C)cc32)c1C | . | 13 | . | . | -4%[46.1 µM] | .
C=CCNC(=O)c1ccc(CN2CCC(Cc3ccccc3)CC2)cc1 | 10µM* | 31 | . | -16% | . | -15%
COc1ccc(S(=O)(=O)NCc2ccc3c(c2)OCO3)cc1OC | -3% | 32 | . | -1% | . | 1.2µM*
CCn1c2ccccc2c2cc(NC(=O)c3cccc([N+](=O)[O-])c3)ccc21 | ? | 28 | ? | 2.2µM* | -15% | 41%
COc1nc(N2CCOCC2)nc(-n2cccc2)n1 | -10% | 18 | ? | 0.89µM* | 9% | ?
CCCCn1c(O)c(C(CC)=NCc2ccc(F)cc2)c(=O)[nH]c1=O | ? | 37 | -17% | ? | ? | ?
Cc1ccc(-c2ccc(=O)n(CC(=O)N3CCN(c4cccc(C)c4)C(C)C3)n2)cc1 (stereo not drawn) | 46% | ? | 16% | ? | ? | 12µM*
CCOc1ccc(C(=O)c2cn(CC(=O)Nc3ccc(OC)cc3)c3cc4c(cc3c2=O)OCCO4)cc1 | . | 2 | 5%[46.1 µM] | . | 2%[46.1 µM] | .
CCn1c2ccccc2c2cc(NC(=O)COc3ccc(OC)cc3)ccc21 | 7% | -27 | ? | ? | -12% | 16%
COc1cc2c(cc1OC)C(C)N(C(=O)c1cccs1)CC2 (stereo not drawn) | -24% | -40 | ? | ? | ? | 31%
COc1ccc(S(=O)(=O)N2CCCCC2)cc1NC(=O)Cc1cccs1 | 12µM* | 0 | 1% | -8% | ? | ?
CCOC(=O)c1sc2nc(-c3cccnc3)ccc2c1N | 191% | -5 | ? | -4% | 6.3µM* | 22%
COc1cccc(N(CC(=O)Nc2cccnc2)S(C)(=O)=O)c1 | 16% | -103* | ? | 9% | 2%[46.1 µM] | 0%
CC1=CC2=NC(=O)/C(=C\c3ccc(OC(=O)c4ccco4)cc3)C(=N)N2O1 | 7% | -15 | 7%[46.1 µM] | 13% | 17%[46.1 µM] | 0%
O=C(C[n+]1cc(-c2ccc(Cl)cc2)n2c1CCCCC2)c1ccccc1 | ? | -6 | -7% | -1% | -18% | ?

Screens as filed in PubChem.
